From PubChem BioAssay AID624305 (National Center for Advancing Translational Sciences (NCATS), 2012) come the findings set out here.

Records with an inconclusive call do not appear. A number with no mark means an inactive call. Calls of active or inactive are those of the source. Calls come from the whole dose curve; as a rule, active = well fitted activation curve with a large enough effect; inconclusive = small, poorly fitted or top-dose-only effect; inactive = no such curve, though single readings can be large or run the other way.
Potency is the fitted concentration of half-maximal effect.

The assay in a line: qHTS assay for re-activators of p53 using a Luc reporter: Hit Validation. For activation: 0% is about no effect. Note: nearly all actives have a fitted effect of over 75% in size. The conditions noted are these: p53-responsive luciferase reporter cells, luminescence, H1299 line expressing heat-sensitive Ala138Val p53; series mostly up to 46.1 µM; activation: at the top concentration. A digest of the protocol: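 H1299 (p53-null) cells stably carrying p53-A138V and a BP100-luciferase reporter, 1000 cells/well, treated 24 h at 37 deg C. Compounds at several concentrations, 1:5 dilution; nocodazole control; luminescence read after 10 min with detection reagent.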
For the compound `CNc1ccc(/C=C/C(=O)c2ccc(C)cc2)cc1[N+](=O)[O-]`, the “activation” value is 15.1%.

As to `CCc1nnc(NC(=O)/C=C/c2ccco2)s1`, the Potency is 20600 nM (active).

`COc1ccccc1C(=O)NC(=S)NNC(=O)c1sc2ccccc2c1Cl`: the “activation” value is 43.8%.

On to `CC(/C=C/c1ccccc1)=N/O`, for which the “activation” value is 21.9%.

As for `CCOC(=O)c1c(C)[nH]c(C(=O)CSc2ccccc2)c1C`, the Potency is 517 nM (active).

In the case of `O=C(Nc1ccc(Br)cn1)c1cccc(-c2cc3ccccc3oc2=O)c1`, the Potency is 16400 nM (active).

`O=C(CCC1CCCC1)Nc1ccc(Br)cn1`: the Potency is 11600 nM (active).

For the compound `CCOc1ccc(OCCSc2nc3ccccc3n2CC(=O)O)cc1`, the “activation” value is -1.04%.

Consider `N#CC(c1ccccc1)C1CCN(Cc2ccccc2)CC1` (configuration not stated), for which the “activation” value is -1.04%.

As for `Cc1cc(C(=O)Nc2nc3c(s2)CCCC3)cs1`, the Potency was 231 nM (active).

In the case of `COc1ccccc1NC(CC(=O)c1ccccc1)C(=O)OCC(=O)c1ccc(C)c(C)c1` (configuration not stated), the Potency was 291 nM (active).

Regarding `Cc1cccc(-n2c(C)cc(/C=N\NC(=O)c3cccs3)c2C)c1`, the Potency was 1160 nM (active).

`CCOC(=O)c1c(NC(=O)C2COc3ccccc3O2)sc2c1CCN(Cc1ccccc1)C2` (configuration not stated): the “activation” value is -4.69%.

In the case of `CC(=O)c1cc2c(C)c(C(=O)c3ccccc3)oc2cc1O`, the Potency is 411 nM (active).

With `CC(C)(C)NC(=O)C(c1ccc(Cl)cc1)N(CCO)C(=O)c1snc(C(N)=O)c1N` (configuration not stated), the “activation” value was -2.08%.

On to `O=C(NOCc1ccccc1)c1ccc(Cl)cc1`, for which the Potency is 1840 nM (active).

Take `CCCCC(=O)Nc1cccc(NC(=S)NC(=O)Cc2ccccc2)c1`: the “activation” value was -23.4%.

Take `O=C(Nc1cccnc1)c1ccc([N+](=O)[O-])s1`: the “activation” value was 17.2%.

With `c1ccc(Oc2cc(-n3cncn3)ncn2)cc1`, the “activation” value was 30.2%.

Turning to `CCN(CC)c1ccc(NC(=O)CN2CCN(CC(=O)Nc3ccccc3F)CC2)cc1`, the “activation” value was 5.21%.

Regarding `Cc1c(/C(O)=C2/C(=O)C(=O)N(CCN3CCOCC3)C2c2cccs2)cnn1-c1ccccc1` (configuration not stated), the Potency was 8200 nM (active).

On to `CN(C)c1ccc(/C=N/N=C/c2ccccc2O)cc1`, for which the Potency was 461 nM (active).

As to `C/C(=N\NS(=O)(=O)c1ccc(Cl)cc1)c1ccc(NC(=O)c2ccco2)cc1`, the “activation” value was 24.5%.

For `COc1cc(NC(=O)C(C)C)ccc1NC(=O)c1ccco1`, the Potency is 7310 nM (active).

As to `C=CCn1c(C)cc(C(=O)COC(=O)c2ccc(N)c([N+](=O)[O-])c2)c1C`, the Potency is 411 nM (active).

As for `COc1ccc(-c2csc(NCc3ccco3)n2)cc1C`, the Potency is 18400 nM (active).

For the compound `COc1ccc2c(=O)c(-c3nc(C)cs3)coc2c1`, the Potency was 2060 nM (active).

Turning to `CC(C)(C)c1ccc(S(=O)(=O)N2CCSC2)cc1`, the activation was -4.43% [at 9.22 µM].

As for `CCOc1ccc(NC(=O)c2cnsn2)cc1`, the Potency was 2310 nM (active).

Turning to `COC(=O)c1ccc(/C=C/c2ccc3cccc(OC(C)=O)c3n2)cc1`, the Potency is 2910 nM (active).

In the case of `Clc1ccc(OCc2nc(-c3ccccn3)n[nH]2)cc1`, the “activation” value was -5.21%.

For `Cc1ccc(C(=O)c2c3ccc([N+](=O)[O-])cc3[n+]([O-])n2CCCN)cc1`, the “activation” value was 15.1%.

For `Cc1ccc(C)c(Oc2cc(NC(=O)CCCn3nc(C)c([N+](=O)[O-])c3C)cc([N+](=O)[O-])c2)c1`, the “activation” value is -32.8%.

As to `Cc1ccc(CNc2cc(C(=O)O)ccc2Cl)s1`, the “activation” value was -12.5%.

Take `CCOc1ccc(NS(=O)(=O)c2ccc(C(=O)NC3CCN(Cc4ccccc4)CC3)cc2)cc1`: the “activation” value is -2.08%.

With `Cc1cc(C)nc(SCc2csc(-c3ccccc3)n2)n1`, the Potency is 13000 nM (active).

With `COc1ccccc1OCCn1nnc2ccccc21`, the “activation” value was 36.5%.
